# Source: article PMC5540273 (PLoS ONE, 2017)
# Tests used:
# Conditions in all cases: concentration: 1 μM, replicates: in singlicate; n = 1
# PRKD3 = system: PRKD3
# PRKG1 = system: PRKG1
# PRKG2 = system: PRKG2
# PRKR = system: T1, PRKR
# T1 construct: gene EIF2AK2
# PRKX = system: PRKX
# PRP4 = system: PRP4
# PYK2 = system: T2, PYK2
# T2 construct: gene PTK2B
# QSK = system: QSK
# RAF1 = system: RAF1
# RET = system: RET
# RIOK1 = system: RIOK1
# RIOK2 = system: RIOK2
# RIOK3 = system: RIOK3
# RIPK1 = system: RIPK1
# RIPK2 = system: RIPK2
# RIPK4 = system: RIPK4
# RIPK5 = system: RIPK5
# ROCK1 = system: ROCK1
# ROCK2 = system: ROCK2
# ROS1 = system: ROS1
# 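Note: KINOMEscan kinase panel screen.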
Compound,%Inh (PRKD3),%Inh (PRKG1),%Inh (PRKG2),%Inh (PRKR),%Inh (PRKX),%Inh (PRP4),%Inh (PYK2),%Inh (QSK),%Inh (RAF1),%Inh (RET),%Inh (RIOK1),%Inh (RIOK2),%Inh (RIOK3),%Inh (RIPK1),%Inh (RIPK2),%Inh (RIPK4),%Inh (RIPK5),%Inh (ROCK1),%Inh (ROCK2),%Inh (ROS1)
Cc1ccc(NC(=O)c2cccc(N3CCCCC3)c2)cc1-c1ccc(C(=O)NCC2CC2)cc1 [GSK1917008],100%,31%,0%,0%,26%,4%,0%,8%,88%,10%,34%,15%,0%,13%,6%,29%,0%,2%,0%,6%
CCNC(=O)/C=C/c1n[nH]c2cc(Sc3ccccc3C(=O)NC)ccc12,0%,14%,2%,0%,3%,0%,0%,0%,0%,80%,0%,7%,0%,0%,29%,4%,18%,4%,1%,33%
CCn1cnc2c(NCc3ccccc3)ncnc21 [SKF-96418],0%,0%,0%,8%,0%,41%,0%,10%,17%,0%,0%,0%,0%,0%,0%,13%,28%,56%,16%,0%
N#CC1(c2cccc(C(=O)Nc3cccc(Oc4ccc5nc(NC(=O)C6CC6)sc5n4)c3)c2)CC1,0%,16%,0%,7%,0%,21%,0%,18%,100%,100%,0%,0%,0%,15%,55%,0%,0%,0%,0%,1%
COC(=O)Nc1nc2cc(Oc3ccc(NC(=O)Nc4cccc(SC)c4)cc3)ccc2[nH]1.Cl [GW697999],18%,1%,17%,0%,24%,28%,0%,0%,92.6%,99.8%,13%,0%,2%,4%,29%,2%,0%,82%,55%,0%
